# Source: publication PMC4336329 (PLoS ONE, 2015)
# Screen size: about 310,000 compounds; about 2,200 (0.71%) showed an effect of 50% or more. Effects have a minus sign here. Only a selection was taken, and strong results are over-represented in it overall.
# Target: human ether-à-go-go-related gene (hERG) potassium channel (human, UniProt Q12809)
# Assay: primary screen, population patch clamp on CHO cells stably expressing hERG; higher = less effect of the substance
# Chain of human ether-à-go-go-related gene (hERG) potassium channel (Q12809 whole entry, looked up): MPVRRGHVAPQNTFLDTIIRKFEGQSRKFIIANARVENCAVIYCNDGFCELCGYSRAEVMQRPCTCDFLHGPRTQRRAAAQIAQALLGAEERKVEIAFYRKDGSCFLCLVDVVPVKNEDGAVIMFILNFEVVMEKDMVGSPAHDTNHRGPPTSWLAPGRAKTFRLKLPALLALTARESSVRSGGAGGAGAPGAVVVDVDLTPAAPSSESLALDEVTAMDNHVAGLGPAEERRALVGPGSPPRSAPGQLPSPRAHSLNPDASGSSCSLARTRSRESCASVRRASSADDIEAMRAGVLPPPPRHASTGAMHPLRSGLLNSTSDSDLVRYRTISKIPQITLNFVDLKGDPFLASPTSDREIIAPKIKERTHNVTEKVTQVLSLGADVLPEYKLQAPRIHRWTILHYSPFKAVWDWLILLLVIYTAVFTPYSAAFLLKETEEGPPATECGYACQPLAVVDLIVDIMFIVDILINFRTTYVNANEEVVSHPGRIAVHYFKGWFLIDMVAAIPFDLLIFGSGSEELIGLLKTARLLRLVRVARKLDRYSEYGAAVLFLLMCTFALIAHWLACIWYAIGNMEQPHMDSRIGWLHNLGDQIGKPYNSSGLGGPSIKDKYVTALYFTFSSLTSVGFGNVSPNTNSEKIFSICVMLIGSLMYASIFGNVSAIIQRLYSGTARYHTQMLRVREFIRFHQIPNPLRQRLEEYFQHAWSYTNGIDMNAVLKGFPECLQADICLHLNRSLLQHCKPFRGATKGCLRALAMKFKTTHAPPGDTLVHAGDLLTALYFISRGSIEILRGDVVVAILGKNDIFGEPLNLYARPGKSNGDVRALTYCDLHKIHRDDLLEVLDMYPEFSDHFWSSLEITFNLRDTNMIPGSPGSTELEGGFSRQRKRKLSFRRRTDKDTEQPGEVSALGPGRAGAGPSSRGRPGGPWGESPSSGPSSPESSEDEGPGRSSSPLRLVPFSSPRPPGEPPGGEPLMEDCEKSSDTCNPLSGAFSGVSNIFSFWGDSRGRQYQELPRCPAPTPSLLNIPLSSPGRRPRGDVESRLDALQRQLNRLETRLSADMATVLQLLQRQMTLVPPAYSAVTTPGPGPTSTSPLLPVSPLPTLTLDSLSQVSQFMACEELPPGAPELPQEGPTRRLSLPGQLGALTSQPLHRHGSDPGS
row,SMILES,"hERG current change (%, negative = inhibition) at 1uM"
1,CCCCn1c(SCC(=O)NCc2ccco2)nc2c(sc3ccccc32)c1=O,-4.7%
2,CCCn1c(N)c(C(=O)CN(C)CC(=O)Nc2ccc(F)cc2)c(=O)[nH]c1=O,-20%
3,Cc1ccc2nc3c(cc(C(=O)NCc4ccco4)c(=N)n3Cc3ccco3)c(=O)n2c1,-86.5%
4,COc1ccc(NC(=O)CN2CCN(CC(=O)Nc3ccc(OC)c(OC)c3)CC2)cc1,-66.1%
5,Cn1nc2c(c1C(=O)N1CCCC(C(=O)c3cc(F)ccc3F)C1)CCCC2 (centres unmarked),10.8%
6,Cc1ccc(S(=O)(=O)c2cc3c(=O)n4ccccc4nc3n(CC3CCCO3)c2=N)cc1C (centres unmarked),9.33%
7,C=CCOc1cccc(C2/C(=C(/O)c3ccc(F)cc3)C(=O)C(=O)N2CCN2CCOCC2)c1 (centres unmarked),12.9%
8,CC(=O)N1CCc2cc(Br)cc(S(=O)(=O)N3CCc4ccccc43)c21,-1.76%
9,COc1ccc(CC(=O)Nc2ccc(OC(C)=O)cc2C(=O)O)cc1,-3.47%
10,COc1ccc(S(=O)(=O)N2CCCN(CC(=O)Nc3ccc4c(c3)OCO4)CC2)cc1,-15.1%
11,Cc1ccccc1C(=O)Nc1ccnn1C1CCN(Cc2ccncc2)CC1,-3.47%
12,COc1cc(-c2nc3ccccn3c2NCC2CCCO2)ccc1O (centres unmarked),2.7%
13,COc1ccc(CCNC(=O)Nc2ccc(F)cc2F)cc1OC,15.8%
14,COc1cc(C(CCN2CCCC2)c2c(OC)cc(OC)c3ccc(=O)oc23)cc(OC)c1OC (centres unmarked),-26.2%
15,CCOC(=O)c1ccc(NC(=S)N(CCCN2CCN(CC)CC2)Cc2ccco2)cc1,-45.4%
16,O=C(N/N=C(/c1ccccc1)c1ccncc1)c1ccc2c(c1)OCO2,2.11%
17,CC(C)c1ccc(-c2nc(N3CCCCCC3)nc3n[nH]c(N)c23)cc1,10.2%
18,COc1ccccc1N1CCc2c(C)nc3c(OC)cccc3c21,-23.1%
19,CCN1CCN(c2ncnc3scc(-c4ccc(C)cc4)c23)CC1,3.26%
20,Oc1ccc(/C=N/N2CCCCC2)cc1O,14.2%
21,Cl.OC(COc1ccc(Cl)cc1)CN1CCC(Cc2ccccc2)CC1 (centres unmarked),-89.6%
22,O=C(CCCCCn1c(SCc2ccncc2)nc2ccccc2c1=O)NCc1ccco1,-88.4%

row,SMILES,"hERG current change (%, negative = inhibition) at 1uM"
1,N/C(Cc1ccc([N+](=O)[O-])cc1)=N\OC(=O)c1ccc(Br)cc1,-3.44%
2,COc1ccc(CN2CCCC(C(=O)c3ccc(Cl)cc3)C2)cc1Cn1cccn1 (centres unmarked),-78.4%
3,CN1CCC(N(C)CC(O)c2ccccc2)CC1.O=C(O)C(=O)O (centres unmarked),1.81%
4,COc1ccc(Cl)cc1N/C(N)=N/c1nc(C)cc(C)n1,-79.1%
5,COc1cccc(OC)c1CN1CCCC(C(=O)c2ccccc2SC)C1 (centres unmarked),-37.8%
6,CCOc1cc(C2C3=C(CC(C)(C)CC3=O)N(CCCOC)C3=C2C(=O)CC(C)(C)C3)ccc1O,14%
7,COc1ccc(C2=Nn3c([n+](C)c4ccccc43)SC2)cc1.[Br-],-13.2%
8,CCOC(=O)C1(CCCc2ccccc2)CCN(C(=O)CSC)CC1,3.88%
9,COc1ccc(NC(=O)N2CCN(c3ccc([N+](=O)[O-])cc3)CC2)cc1OC,-63.2%
10,CCCN1CCC(=O)N([C@H](CO)c2ccccc2)CC1,9.74%
11,COc1ccccc1NC(=O)CN1CCN(CC(=O)Nc2ccc(F)cc2)CC1,-87.4%
12,COc1ccc(CCn2c(SCCN3CCCCC3)nc3ccccc3c2=O)cc1OC,-8.22%
13,C=CC(=O)NC(C)(C)CCN1CCOCC1,8.55%
14,O=C(NCCCn1ccnc1)/C(=C\c1cccnc1)NC(=O)c1ccccc1Br,9.44%
15,COc1ccc(NC(=O)C2CCC(C)(C(=O)O)C2(C)C)cc1 (centres unmarked),11.1%
16,CSc1ccc(CN2CCN(C(=O)c3ccncc3)CC2)cc1,-0.743%
17,Cc1cc(C)n2c(SCC(=O)NC3CCCC(C)C3C)nnc2n1 (centres unmarked),12.4%
18,CN1CCN(CC2(O)CCN(S(=O)(=O)c3ccc(Cl)cc3)CC2)CC1,-9.27%
19,COc1cc(NC(c2ccccc2)c2ccccc2)cc(OC)c1OC,5.7%
20,CN(c1ccccc1)S(=O)(=O)c1cc(C(=O)N2CCN(c3ccccn3)CC2)ccc1Cl,16.5%
21,CCOCCCNC(=O)c1cn(C)c(=O)c2cc(OC)c(OC)cc12,9.51%
22,CCCCC(c1nnnn1C1CCCC1)N1CCN(C2CCCCC2)CC1 (centres unmarked),-63.1%

row,SMILES,"hERG current change (%, negative = inhibition) at 1uM"
1,CCOC(=O)C(C)n1cnc2c1c(=O)[nH]c(=O)n2C (centres unmarked),8.76%
2,COc1ccc(Cl)cc1NC(=O)NN1CCN(C)CC1,-7.68%
3,CCN(CC)CCCN(C(=O)c1ccc(OC)cc1)c1nc(-c2ccc(OC)cc2)cs1,-15.5%
4,COc1ccc(-c2csc(N(CCCN(C)C)C(=O)c3ccccc3Cl)n2)cc1.Cl,-12.5%
5,O=C(NCCN1CCN(C(=O)c2cccc([N+](=O)[O-])c2)CC1)C(=O)NCc1ccc(Cl)cc1,0.645%
6,Cn1c(C(=O)N2CCN(c3ccc(Cl)cc3)CC2)cc2c(=O)[nH]c3ccccc3c21,-56%
7,CCN(CC)C(=O)CN1C(=O)COCC1=O,5.42%
8,COc1cccc(CC2(CO)CCCN(Cc3cn[nH]c3-c3ccc(F)cc3)C2)c1 (centres unmarked),6.39%
9,COc1ccc(C=O)cc1Cn1c(=O)n(CCC(=O)NCc2ccco2)c(=O)c2sccc21,5.91%
10,O=C(/C=C/c1ccccc1Cl)c1cccnc1,6.53%
11,Cc1ccc(NC(=O)CCN2CCOCC2)cc1C,11.1%
12,CCN(CC1CCCN(CCc2cccc(OC)c2)C1)C(=O)c1ccoc1 (centres unmarked),-14.5%
13,CSCCC(NC(=O)c1ccco1)C(=O)N1CC=C(c2ccccc2)CC1 (centres unmarked),-1.93%
14,Cc1ccc(NC(=S)N2CCN(c3ccccn3)CC2)c(C)c1,12.7%
15,COc1ccc(S(N)(=O)=O)cc1C(=O)NCCCN1CCN(c2ccccc2OC)CC1.CS(=O)(=O)O,4.07%
16,O=C(NCCc1ccccc1)/C(=C\c1ccc([N+](=O)[O-])cc1)NC(=O)c1ccccc1,3.17%
17,COc1ccc(CCNC(=O)c2cc3c(=O)n4cccc(C)c4nc3n(CC3CCCO3)c2=N)cc1 (centres unmarked),-79.4%
18,CCOc1ccccc1C(=O)NCC(=O)NC(C)c1ccc(-n2ccnc2)cc1 (centres unmarked),-58.3%
19,COc1ccc(C)cc1S(=O)(=O)N(CC(=O)N1CCOCC1)c1cc(C)cc(C)c1,-52%
20,CCCCCCN1C=CC=C/C1=C/C=C(C#N)C#N,-26.6%
21,O=C(Nc1ccccc1)C1CCCN1/C=C/C(=O)C(F)(F)F (centres unmarked),2.92%
22,CC1CCN(CCCCOc2ccccc2-c2ccccc2)CC1.O=C(O)C(=O)O,-74.9%

row,SMILES,"hERG current change (%, negative = inhibition) at 1uM"
1,CCOC(=O)c1sc(NC(=S)NC(=O)c2cccc(Cl)c2)c(C(=O)OCC)c1C,1.03%
2,Cc1cc(C)n(CC(O)CN(c2ccccc2)S(=O)(=O)c2ccc3ccccc3c2)n1 (centres unmarked),6.41%
3,Br.CC1CC(C)CN(CC(=O)c2ccc(OC(F)F)cc2)C1 (centres unmarked),-96.1%
4,O=C1/C(=C/c2cccc(Cl)c2)CSc2sccc21,16%
5,Clc1ccc2c(c1)C(c1ccccc1Cl)=NCc1nnc(Br)n1-2.c1ccccc1,2.57%
6,COc1cccc(CNC(=O)Cc2nc3nc(C)cc(C)n3n2)c1,14.5%
7,CCOC(=O)C1CCN(C(C)C(=O)c2c(C)[nH]c3cc(C)ccc23)CC1 (centres unmarked),-66.9%
8,Cl.O=C(CN1CCN(C2CCCCC2)CC1)Nc1cccc2ccccc12,4.28%
9,COc1ccccc1/C=C/CN1CCC(Oc2ccc(C(=O)N3CCCCC3)cc2)CC1,7.23%
10,O=C(NCc1ccccc1)/C(=C\c1ccccc1)NC(=O)c1ccco1,11.9%
11,COc1ccc(NC(=O)CNS(=O)(=O)c2ccc3nc(C)sc3c2)c(OC)c1,1.77%
12,CCOC(=O)C1(CCc2ccccc2)CCN(Cc2ccc(O)cc2)CC1,-86.3%
13,O=C(CN1CCCCCC1)Nc1ccc([N+](=O)[O-])cc1Br,10.1%
14,COCCn1c(SCC(=O)Nc2ccc(OC)cc2)nnc1-c1ccoc1C,12.2%
15,CC1(C)CC(NC(=O)Cc2ccc(Cl)cc2)CC(C)(C)N1,16.7%
16,CCc1cc(C(c2ccc(F)cc2)N2CCOCC2)c(NC(=O)c2ccccc2)s1 (centres unmarked),11.2%
17,Cc1ccc(C)n1-c1ccc(C(=O)Nc2ccccc2F)cc1,10.7%
18,CCN(CC)CC(=O)N1CCCC(C(=O)c2ccccc2OC)C1 (centres unmarked),6.77%
19,O=C(Nc1ccc2c(c1)C(=O)OC2)c1ccc(Cl)cc1Cl,3.09%
20,N=c1c(C(=O)NCC2CCCO2)cc2c(=O)n3ccccc3nc2n1C1CCCC1 (centres unmarked),-72.2%
